# Source: PubChem BioAssay (Tox21)
# Inconclusive results are not listed. Where a call stands in place of a potency, no number is given. A number with no mark means an inactive call. The source made the active and inactive calls. The call rests on the fitted dose curve; in most records, active means well fitted cell-killing curve with a large enough effect in the repeat runs; inconclusive means weak or mixed curves, or effect the other way; inactive means flat fitted curve, though single readings scatter.
# Experiment: qHTS RealTime-Glo MT Cell Viability Assay in HEK293 cells - 24 hour (AID 1224886); further: top concentration of the series differs between compounds; nearly all actives have a fitted effect of over 50% in size
# Details: RealTime-Glo luminescence; series mostly up to 76.8 µM
# Excerpt: National Center for Advancing Translational Sciences [NCATS]
# NIH Chemical Genomics Center [NCGC]
# U.S. Environmental Protection Agency [EPA]
# National Institutes of Environmental Health Sciences [NIEHS]
# National Toxicology Program [NTP]
# U.S. Food and Drug Administration [FDA]
# Measure of cell viability is critical in the cell-base assay. Analysis of cell viability is necessary for the characterization of cell responses to cytotoxic drugs and environmental stress. A RealTime-Glo MT Cell Viability Assay to monitor cell viability in real time of continues cell culture during 40 hours of compound treatment was used to screen Tox21 10K library compounds in Hek293 cells. The RealTime-Glo MT Cell Viability Assay is a nonlytic, homogeneous, bioluminescent method to measure cell viability in real time using a simple, plate-based method. The assay involves adding NanoLuc luciferase and a cell-permeant prosubstrate to cells in culture. Viable cells reduce the proprietary prosubstrate to generate a substrate for NanoLuc luciferase. This substrate diffuses from cells into the surrounding culture medium, where it is rapidly used by the NanoLuc Enzyme to produce a luminescent signal. The signal correlates with the number of viable cells, making the assay well suited for cytotoxicity studies.
# Tox21 Assay Protocol Summary:
# The mixture of Hek293 cell suspension and reagents were dispensed at 600cells/6 ul/well in 1536-well tissue culture treated black solid bottom plates using a Multidrop dispenser. After the assay plates were incubated at a 37 C/5% CO2 incubator for 5 hours, 23 nL of compounds dissolved in DMSO, positive and negative controls was transferred to the assay plate by a pintool work station. The plates were incubated at 37 C for 40 hours. The luminescence intensity were measured at 0h, 8h, 16h, 24h, 32h and 40h time points using ViewLux plate reader during compound treatment.
SMILES,Potency,"activity change, negative = cytotoxicity"
c1ccc(CCCc2ccccn2)cc1,inactive,–
OCc1ccccn1,inactive,–
CC(CCO)CCCC(C)(C)O (stereo not given),inactive,–
Cc1ccccc1C(=O)O,inactive,–
CCCCOCC(C)OCC(C)O (stereo not given),inactive,–
Fc1ccccc1-c1ccccc1,inactive,–
[O-][N+](=Nc1ccccc1)c1ccccc1,inactive,–
N#CC1(O)CCCCC1,inactive,–
CCCCCCCCCCCCCCCCCC(=O)OCCCCCCCCCCCCCC(C)C,inactive,–
C=CCSCC1Nc2cc(Cl)c(S(N)(=O)=O)cc2S(=O)(=O)N1 (stereo not given),inactive,–
CCO[Si](CCCN=C=O)(OCC)OCC,inactive,–
C1COCCO1,inactive,–
CCCC=O,inactive,–
CC/C=C\CCCCO,inactive,–
C=C(C)C(=O)NCCCN(C)C,inactive,–
FC(F)(F)C(F)(F)C(F)(F)C(F)(F)C(F)(F)C(F)(F)C(F)(F)C(F)(F)C(F)(F)C(F)(F)F,–,-12.9% [at 6.97 µM]
CCO[Si](C)(OCC)OCC,inactive,–
CC(C)[C@H](N)C(=O)OCCOCn1cnc2c(=O)[nH]c(N)nc21,inactive,–
NCC[C@H](O)C(=O)N[C@@H]1C[C@H](N)[C@@H](O[C@H]2O[C@H](CN)[C@@H](O)[C@H](O)[C@H]2O)[C@H](O)[C@H]1O[C@H]1O[C@H](CO)[C@@H](O)[C@H](N)[C@H]1O,–,4.59% [at 0.29 µM]
Cn1cnc2c(=O)[nH]c(N)nc21,inactive,–

SMILES,Potency,"activity change, negative = cytotoxicity"
C#CC(O)C(CC)CCCC (stereo not given),inactive,–
CC/C=C\C#N,inactive,–
C=CCOc1nc(OCC=C)nc(OCC=C)n1,inactive,–
COc1ccc(COC=O)cc1,inactive,–
Oc1cc(O)c2c(c1)O[C@H](c1ccc(O)c(O)c1)[C@H](O)C2,inactive,–
CCCCC=O,inactive,–
O=C(O)c1ccccc1S,inactive,–
Cn1ccc2cc3c(cc21)CCN3C(=O)Nc1cccnc1,–,-8.85% [at 15.8 µM]
CC(C)CCOC(=O)CC(C)C,inactive,–
CCc1cc(S(=O)(=O)O)c2cc(C(C)C)cccc1-2,inactive,–
c1ccc2cnncc2c1,inactive,–
COC(=O)C1=C(C)NC(C)=C(C(=O)OCC(C)=O)C1c1ccccc1[N+](=O)[O-] (stereo not given),inactive,–
O=S(=O)(c1cccc2cnccc12)N1CCCNCC1,inactive,–
CCC(=O)c1cccc(Cl)c1,inactive,–
NC(CS)C(=O)O (stereo not given),inactive,–
Nc1ncnc2c1ncn2Cc1c(F)cccc1Cl,inactive,–
Cc1ccccc1Br,inactive,–
CCOC(=O)[C@H](CCc1ccccc1)N[C@@H](C)C(=O)N1CCC[C@H]1C(=O)O,inactive,–
COc1cc(O)cc(O)c1,inactive,–
CC(C)(C)N(CCO)CCO,inactive,–
